In the supplement of paper PMC10127200:
Structures can show the parent of a compound that is named as a salt.

Experiments:
Assay in all cases: Euclidean distance of Cell Painting phenotypic profile (signed KS, 77 features) to DMSO centroid (dimensionless distance); 5 or 10 uM (library dependent); higher = stronger phenotypic change vs DMSO (phenoactivity)
Conditions in all cases: 48 h
786-O = system: 786-O
Method in brief: (§1)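 Five cancer lines and a healthy fibroblast line received library compounds at 10 or 5 uM (library-dependent, 0.1% DMSO final) for 48 h. Stained cells were imaged confocally at 20X (9 fields/well). Harmony extracted 77 features, each scored as a signed Kolmogorov-Smirnov statistic against same-plate vehicle wells. Profiles were plate-position corrected, correlation-weighted and replicate-averaged at the top dose. Phenoactivity is the Euclidean distance from each profile to the median vehicle profile.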

A549 = system: A549
Method in brief: as §1

DU145 = system: DU145
Method in brief: as §1

FB = system: FB
Method in brief: as §1

HEPG2 = system: HEPG2
Method in brief: as §1

OVCAR4 = system: OVCAR4
Method in brief: as §1

Row | SMILES | Euclidean distance (786-O) | Euclidean distance (A549) | Euclidean distance (DU145) | Euclidean distance (FB) | Euclidean distance (HEPG2) | Euclidean distance (OVCAR4)
1 | CCc1nc(C(N)=O)c(Nc2ccc(N3CCC(N4CCN(C)CC4)CC3)c(OC)c2)nc1NC1CCOCC1 [Gilteritinib (ASP2215)] | 2.93 | 3.06 | 3.49 | 3.66 | 3.86 | 2.89
2 | CCOc1ccccc1OC(c1ccccc1)C1CNCCO1 (configuration not stated) [Reboxetine mesylate] | 1.05 | 0.873 | 2.32 | 0.844 | 2.49 | 0.786
3 | COC1=C2C[C@@H](C)C[C@H](OC)[C@H](O)[C@@H](C)/C=C(\C)[C@H](OC(N)=O)[C@@H](OC)/C=C\C=C(/C)C(=O)NC(=CC1=O)C2=O [Geldanamycin] | 2.87 | 3.3 | 3.52 | 3.35 | 1.8 | 2.91
4 | Clc1ccc(C(Cn2ccnc2)OCc2csc3c(Cl)cccc23)c(Cl)c1 (configuration not stated) [Sertaconazole nitrate] | 1.47 | 1.42 | 1.2 | 1.26 | 0.627 | 1.61
5 | O=C(C[S+]([O-])Cc1ccco1)NC/C=C\COc1cc(CN2CCCCC2)ccn1 (configuration not stated) [Lafutidine] | 0.976 | 1.04 | 1.52 | 1.4 | 2.06 | 1.4
6 | C[C@]1(O)C[C@@H](c2nc(-c3ccc4ccc(-c5ccccc5)nc4c3)c3c(N)nccn32)C1 [OSI-906 (Linsitinib)] | 1.12 | 1.34 | 0.877 | 1.19 | 1.12 | 1.27
7 | Nc1nc(Cl)nc2c1ncn2[C@@H]1O[C@H](CO)[C@@H](O)[C@@H]1F [Clofarabine] | 3.26 | 2.36 | 2.96 | 3.41 | 3.02 | 3.09
8 | O=C(CCCCCN1C(=O)c2cccc3cccc(c23)C1=O)NO [Scriptaid] | 3.19 | 3.02 | 2.28 | 3.75 | 2.92 | 3.33
9 | CC(C)N(C[C@H]1O[C@@H](n2cnc3c(N)ncnc32)[C@H](O)[C@@H]1O)[C@H]1C[C@@H](CCc2nc3cc(C(C)(C)C)ccc3[nH]2)C1 | 0.867 | 0.931 | 1.3 | 1.28 | 0.884 | 0.955
10 | N#Cc1cc(CN2CCC(Nc3ncnc4sc(Cl)cc34)CC2)ccc1F | 0.974 | 1.39 | 1.03 | 1.19 | 1.15 | 1.37
11 | C[C@](N)(Cc1ccc(O)c(O)c1)C(=O)O [Methyldopa] | 1.49 | 0.734 | 1.09 | 0.909 | 0.55 | 0.729
12 | Cc1nc(N(C)C(=O)Cc2ccc(-c3ccccn3)cc2)sc1S(N)(=O)=O [Pritelivir (BAY 57-1293)] | 0.793 | 0.531 | 1.07 | 0.872 | 0.577 | 0.834
13 | COc1nc(C)cnc1NS(=O)(=O)c1cccnc1-c1ccc(-c2nnco2)cc1 [Zibotentan (ZD4054)] | 1.49 | 0.567 | 0.656 | 0.844 | 1.11 | 0.898
14 | CC1(COc2ccc3c(c2)ncn3-c2ccc3cccc(N4CCC(N)CC4)c3n2)COC1 | 3.62 | 3.9 | 3.27 | 3.75 | 3.6 | 3.78
15 | C[C@@H](C(=O)Nc1ccc(Cl)cc1)C1CCC(c2ccnc3ccc(F)cc23)CC1 (some centres not stated) | 1.84 | 2.05 | 1.38 | 1.29 | 1.93 | 1.69
16 | Cn1cc(CNCC2CCN(c3ncc(C(=O)NO)cn3)CC2)c2ccccc21 | 2.78 | 4.19 | 3.88 | 3.5 | 4.44 | 3.65
17 | C=CCN1CCCC1CNC(=O)c1cc2nn[nH]c2cc1OC (configuration not stated) [Alizapride HCl] | 0.796 | 1.43 | 1.04 | 1.13 | 1.28 | 0.984
18 | C=C[C@@H]1C[C@]1(NC(=O)[C@@H]1C[C@@H](Oc2ncc(OC)c3ccc(Cl)cc23)CN1C(=O)[C@@H](NC(=O)OC(C)(C)C)C(C)(C)C)C(=O)NS(=O)(=O)C1CC1 [Asunaprevir] | 1.27 | 1.49 | 0.966 | 0.784 | 0.47 | 1.08
19 | CCCCNc1ncc(-c2ccc(CN3CCOCC3)cn2)c(NC2CCC(O)CC2)n1 (configuration not stated) | 0.709 | 1.2 | 0.694 | 1.26 | 0.659 | 0.882

Row | SMILES | Euclidean distance (786-O) | Euclidean distance (A549) | Euclidean distance (DU145) | Euclidean distance (FB) | Euclidean distance (HEPG2) | Euclidean distance (OVCAR4)
20 | O=C(O[C@@H]1Cc2c(O)cc(O)cc2O[C@@H]1c1cc(O)c(O)c(O)c1)c1cc(O)c(O)c(O)c1 [(-)-Epigallocatechin Gallate] | 0.998 | 0.875 | 1.33 | 1.39 | 1.17 | 0.757
21 | CC(C)(O)CC[C@@H](O)[C@](C)(O)[C@H]1CC[C@@]2(O)C3=CC(=O)[C@@H]4C[C@@H](O)[C@@H](O)C[C@]4(C)[C@H]3CC[C@]12C [20-Hydroxyecdysone] | 0.539 | 1.05 | 1.19 | 1.28 | 1.06 | 1.08
22 | C[C@H]1COc2c(N3CCN(C)CC3)c(F)cc3c(=O)c(C(=O)O)cn1c23 [Levofloxacin] | 1.07 | 1.12 | 0.658 | 0.922 | 0.532 | 1.03
23 | COc1cc2nc(N3CCCN(C)CC3)nc(NC3CCN(Cc4ccccc4)CC3)c2cc1OC | 4.16 | 3.99 | 3.51 | 4.73 | 4.64 | 3.6
24 | CN(C)C(=O)[C@H](O)[C@H](Cc1ccccc1)NC(=O)c1cc2cc(Cl)ccc2[nH]1 | 0.476 | 0.757 | 0.712 | 1.01 | 1.05 | 0.908
25 | CO[C@@]1(NC(=O)Cc2cccs2)C(=O)N2C(C(=O)O)=C(COC(N)=O)CS[C@@H]21 [Cefoxitin] | 0.82 | 0.39 | 0.617 | 0.482 | 0.307 | 1.03
26 | COc1cc2c(cc1Cc1cccc(Cl)c1F)c(=O)c(C(=O)O)cn2[C@H](CO)C(C)C [Elvitegravir (GS-9137. JTK-303)] | 1.44 | 2.36 | 1.33 | 0.872 | 0.582 | 1.76
27 | CC1COc2c(N3CCN(C)CC3)c(F)cc3c(=O)c(C(=O)O)cn1c23 (configuration not stated) [Ofloxacin] | 1.01 | 0.65 | 0.81 | 0.702 | 0.545 | 1.25
28 | Nc1cccc2c1C(=O)N(C1CCC(=O)NC1=O)C2=O (configuration not stated) [Pomalidomide] | 0.929 | 0.804 | 0.704 | 1.06 | 0.312 | 0.886
29 | CNC[C@H](O)[C@@H](O)[C@H](O)[C@H](O)CO [Meglumine] | 1.78 | 1.75 | 2.13 | 1.59 | 0.652 | 1.67
30 | CC(=O)[O-].[K+] [Potassium acetate] | 1.42 | 0.754 | 1.27 | 0.927 | 0.554 | 1.3
31 | O=C1N=C(O)NC1(c1ccccc1)c1ccccc1 [Phenytoin sodium] | 0.57 | 0.743 | 0.884 | 1.08 | 0.937 | 1.27
32 | NC(=N\CCCCCC/N=C(N)/N=C(\N)Nc1ccc(Cl)cc1)/N=C(\N)Nc1ccc(Cl)cc1 [Chlorhexidine diacetate] | 2.69 | 4.3 | 3.46 | 2.04 | 3.03 | 3.25
33 | CNC(=O)c1cc(Oc2ccc(NC(=O)Nc3cc(C(C)(C)C)nn3-c3ccc4ncccc4c3)c(F)c2)ccn1 [DCC-2036 (Rebastinib)] | 2.89 | 3.75 | 4.62 | 2.57 | 2.72 | 2.63
34 | COc1ccccc1Oc1c(NS(=O)(=O)c2ccc(C(C)(C)C)cc2)nc(-c2ncccn2)nc1OCCO [Bosentan Hydrate] | 1.35 | 0.814 | 0.826 | 0.916 | 0.41 | 1.04
35 | CC(=O)CCCCn1c(=O)c2c(ncn2C)n(C)c1=O [Pentoxifylline] | 1.07 | 0.613 | 1.06 | 1.39 | 0.754 | 1.67
36 | O=C1OC2(c3ccc(O)cc3Oc3cc(O)ccc32)c2ccccc21 [Fluorescein] | 0.775 | 0.447 | 0.83 | 0.881 | 1.12 | 1.27
37 | O=C1NC(=O)/C(=C/c2ccc3nccc(-c4ccncc4)c3c2)S1 | 1.74 | 2.75 | 2 | 1.86 | 0.698 | 2.91
